# The list is not random: actives were taken first. Their share in the collection is about 28%.
# CYP2C19 activ: human CYP2C19 activators, primary screen, biochemical, luminescence. recombinant CYP2C19, luciferin-H EGE luminescence; hits give high values; 0 = fully inhibited enzyme, 1 = untreated enzyme. AID 1025, 2008. Cytochrome P450 2C19 (Homo sapiens), P33261. activation factor at 5 µM. 96,000 tested, under 10 active;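 active means activation factor of at least 2 at 5 µM in the primary screen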;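 further: 0 = wells with 2.5 mM tranylcypromine and 1 = vehicle-only wells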
# PLK1 PBD inh: Plk1 polo box domain binding inhibitors, primary screen, biochemical, fluorescence polarization; Serine/threonine-protein kinase PLK1 (Homo sapiens), P53350; Plk1 PBD phosphopeptide binding; inhibition, %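 (tested at about 20 µM)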; hit rate 0.13% among 97,000; in the data active means inhibition above about 34%, passing the limit was not always enough
# Target sequence (P53350 whole entry, looked up, the tested form may be a part): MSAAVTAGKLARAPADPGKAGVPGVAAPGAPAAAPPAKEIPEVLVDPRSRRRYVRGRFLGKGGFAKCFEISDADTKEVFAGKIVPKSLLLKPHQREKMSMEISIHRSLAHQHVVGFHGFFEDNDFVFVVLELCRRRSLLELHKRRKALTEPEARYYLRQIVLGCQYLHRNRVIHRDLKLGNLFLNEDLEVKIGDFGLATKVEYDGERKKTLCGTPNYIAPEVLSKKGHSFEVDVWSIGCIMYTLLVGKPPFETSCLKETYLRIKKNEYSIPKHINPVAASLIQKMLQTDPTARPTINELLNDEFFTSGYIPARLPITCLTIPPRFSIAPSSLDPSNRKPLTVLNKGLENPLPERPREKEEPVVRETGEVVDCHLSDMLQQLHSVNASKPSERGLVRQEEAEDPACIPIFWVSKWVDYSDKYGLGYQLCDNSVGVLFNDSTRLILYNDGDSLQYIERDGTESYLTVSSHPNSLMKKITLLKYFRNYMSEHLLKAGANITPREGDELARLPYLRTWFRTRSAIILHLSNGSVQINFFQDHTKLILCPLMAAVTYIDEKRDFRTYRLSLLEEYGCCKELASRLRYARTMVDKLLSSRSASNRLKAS
# CYP2C9 inhib: blockers of cytochrome P450 2C9 activity – biochemical, luminescence, ADME assay, primary screen; P11712; CYP2C9 Supersomes, luciferin-H conversion; inhibition, % at 5 µM; hit rate 20% among 96,000; AID 777, 2007;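 active means blocking of liver enzyme CYP2C9 beyond about 50% at 5 µM, limit read from the data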
# PLK1 inh: human PLK1 kinase inhibitors, primary screen, biochemical, TR-FRET | inhibition, % at 10 µM | hit rate 0.53% among 97,000 | recombinant PLK1 kinase, TR-FRET peptide phosphorylation;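 active means inhibition of 50% or more in the single-concentration screen; inactive means inhibition below 50%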;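 further: 0% = DMSO max control and 100% = H-89 dihydrochloride min control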
# CYP2C19 inhib: blockers of cytochrome P450 2C19 activity – biochemical, luminescence, ADME assay, primary screen; P33261; CYP2C19 Supersomes, luciferin-H EGE luminescence, 30 min; inhibition, % at 5 µM; hit rate 21% among 96,000; AID 778, 2007;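 active means CYP2C19 inhibition above a set limit at 5 µM in the primary screen, cut at about 50% in these data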;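 further: plate controls were negative control wells for no effect and 2.5 mM tranylcypromine positive control for full effect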
# CYP2C9 activ: human CYP2C9 activators, primary screen, biochemical, luminescence; hit rate 1.4% among 96,000; AID 1024, 2008; activation factor at 5 µM; Cytochrome P450 2C9 (Homo sapiens), P11712; recombinant CYP2C9, luciferin-H conversion; hits give high values; factor 1 = untreated enzyme, 0 = blocked;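 active means activation factor of 2 or more for CYP2C9 at a 5 µM dose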;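 further: 0 = sulfaphenazole-blocked wells and 1 = vehicle-only wells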
# Numbers without * were called inactive; nt = not tested or not shown.
SMILES,CYP2C19 activ,PLK1 PBD inh,CYP2C9 inhib,PLK1 inh,CYP2C19 inhib,CYP2C9 activ
N#Cc1ccsc1NC(=O)CN1CCCCCC1,0.5,0.5,20.8,-3.8,50.1*,0.8
COc1ccc(CNC2CC(=O)N(C)C2=O)cc1 (stereo not drawn),0.8,nt,6.1,nt,20.0,0.9
CCS(=O)(=O)N1CCN(C(=O)c2cc(OC)cc(OC)c2)CC1,0.7,21.6,-8.7,-7.9,30.6,1.1
COc1cc2c(cc1OC)CN(C(=O)COc1ccc(C#N)cc1)CC2,0.8,-4.7,35.5,-0.5,20.6,0.6
Cc1ccc(S(=O)(=O)N(CC(=O)N2CCC(C)CC2)c2cccc(C)c2)cc1,0.2,0.0,86.5*,2.0,81.6*,0.1
CCOC(=O)c1c(C)[nH]c(C(=O)CN2C(=O)NC(CC)(c3ccccc3)C2=O)c1C (stereo not drawn),0.4,6.0,67.4*,-5.4,63.5*,0.3
CCOC(=O)c1c(NC(=O)c2cccs2)sc(C)c1CC,0.6,15.1,4.2,-19.3,44.1,1
COc1cc2[nH]c(=O)n(CCC(=O)N3CCN(c4cccc(C)c4C)CC3)c(=O)c2cc1OC,0.8,-4.8,34.1,-3.4,15.1,0.7
CCc1nc(NC2CCCCC2)c(C#N)c2c1COC(C)(C)C2,1.1,-18.5,1.0,-14.0,-9.9,1
Cc1ccccc1NC(=O)CCn1c(=O)oc2ccccc21,0.6,nt,-17.2,nt,44.6,1.2
COc1ccc(Oc2nc(Oc3ccc(OC)cc3)nc(Oc3ccc(OC)cc3)n2)cc1,1.1,18.4,-12.7,-3.5,-8.9,1.1
Cc1ccc(NCc2ccccc2OCc2ccccc2F)cc1,0.4,-15.8,41.2,-8.6,56.8*,0.6
Cc1ccc(-c2nnc(N3CCN(C(=O)c4ccco4)CC3)c3ccccc23)cc1,0.3,nt,75.9*,nt,68.3*,0.2
Cc1nonc1NC(=O)c1ccc(Cl)c(S(=O)(=O)N2CCCCC2)c1,0.3,27.2,-17.9,0.5,68.1*,1.2
COc1ccc(-c2nn(C)c3sc(C(=O)N4CCOCC4)cc23)cc1OC,0.8,nt,8.5,nt,17.6,0.9
Cc1ccc2[nH]cc(C(=O)CN3CCC4(CC3)OCCO4)c2c1,nt,-4.8,nt,-5.2,nt,nt
OC(Cc1nc2ccccc2[nH]1)c1ccccc1Cl (stereo not drawn),0.5,11.6,15.3,-1.4,49.2,0.8
CCc1nn(C(C)C(=O)NCCN2CCN(c3cccc(C)c3C)CC2)c(=O)c2cc3occc3n12 (stereo not drawn),0.6,nt,-56.8,nt,38.5,1.6
CCOc1ccc(N2CC(C(=O)Nc3ccc(S(=O)(=O)N4CCOCC4)cc3)CC2=O)cc1 (stereo not drawn),0.8,-17.6,57.4*,17.1,21.6,0.4
COc1cc(C2NC(=O)NC(O)(C(F)(F)F)C2C(C)=O)cc(OC)c1OC (stereo not drawn),0.9,17.0,3.7,-18.2,10.0,1
O=S(=O)(Nc1ccc(-n2cccc2)cc1)c1ccccc1,0,10.9,97.9*,-6.1,100.2*,0
COc1ccccc1C(=O)N1CCCC1(C#N)c1ccccc1 (stereo not drawn),0.9,-6.9,89.5*,-4.2,13.5,0.1
Cc1cc(C)c(S(=O)(=O)/N=C2\C=CC(=O)C(Cl)=C2)c(C)c1,0.5,-3.7,16.4,-19.6,50.9*,0.8
COc1cc(C(=O)N2CCN(Cc3ccccc3C(F)(F)F)CC2)cc(OC)c1OC,0.8,-27.9,-20.8,-1.9,23.2,1.2
O=C(c1ccccc1)c1ccc(Oc2ncccn2)cc1,0.4,19.6,21.3,2.0,62.6*,0.8
Cc1cccc(OCC(=O)Nc2cc(C)ccc2O)c1,0.4,6.7,16.1,-6.2,60.4*,0.8
O=C(CN1CCOCC1)Nc1nc(-c2ccc3c(c2)CCN3S(=O)(=O)c2ccccc2)cs1,0.3,-15.5,86.4*,-6.2,67.6*,0.1
COc1ccc(NS(=O)(=O)c2cccs2)c(OC)c1,0.5,18.2,-67.9,1.2,54.9*,1.7
